HT1080 IDH1KD tx = kills HT-1080 cells with IDH1 knockdown | HT-1080 IDH1 knockdown viability, ATP luminescence, 48 h | Potency, µM (titrated, usually from 46.1 µM), usual class: cytotoxic | 360,000 compounds, 2% hits | AID 686971
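After a 2 h attachment period, IDH1KD HT-1080 cells took pin-transferred compound for 48 h at 37 °C; ATP-based luminescence after 10 min room-temperature reagent incubation reported viability.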
uPA generation = cell surface uPA generation inhibition; AID 540303; cell surface uPA generation assay, qHTS; 330,000 compounds, 0.31% hits; Potency, µM (titrated, usually from 38.3 µM), usual class: inhibitors; active means well fitted inhibition curve with a large enough effect; inconclusive means small, poorly fitted or top-dose-only effect; inactive means no such curve, though single readings can be large or run the other way; tested in mouse RAW 264.7 cells; further: nearly all actives have a fitted effect of over 55% in size
TDP1 cell CPT = growth inhibition of DT40 Tdp1-/-;hTDP1 cells with camptothecin (screen for TDP1 inhibitors) | chicken DT40 Tdp1-/-;hTDP1 cells + 20 nM CPT, ATP luminescence, 48 h | Potency, µM (titrated, usually from 46.2 µM), usual class: inhibitors | 420,000 compounds, 12% hits | AID 686979; further: nearly all actives have a fitted effect of over 55% in size
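Chicken DT40 Tdp1-/- cells stably complemented with human TDP1 were seeded at 400 cells/well in medium containing 20 nM camptothecin, exposed to pin-transferred compounds, and grown at 37 °C for at least 48 hr. Viability was read as ATP luminescence.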
DT40 TDP1 no CPT = qHTS for Inhibitors of human tyrosyl-DNA phosphodiesterase 1 (TDP1): qHTS in cells in absence of CPT; DT40 Tdp1-/- hTDP1 cells, no CPT, ATP luminescence, 48 h; Potency, µM (doses to about 46.2 µM), hits mostly inhibitors; 420,000 compounds, 15% hits; AID 686978, 2013; further: nearly all actives have a fitted effect of over 55% in size
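Cells were dispensed at 400 per well, compounds added by pin tool, plates incubated ≥48 hr at 37 °C, then CellTiter-Glo added for 30 min at room temperature before luminescence reading. Line: DT40 Tdp1-/- complemented with hTDP1; camptothecin omitted.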
IL-1B inflam inh = inflammasome signaling inhibition, IL-1 beta readout | THP-1 LPS/ATP IL-1B secretion, AlphaLISA, 16 h; stronger effect = lower value | activity change, % at 57.5 µM | 360,000 compounds, 4.7% hits; in the data active means activity change below about -50%; inconclusive means mostly about -30% to -49%
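Secreted IL-1B measured by AlphaLISA bead assay after 16 h compound exposure of THP-1 cells; compounds (final up to 57.5 uM) added 1 h before LPS (250 ng/mL) and ATP (1.25 mM) stimulation; lower signal means less secretion.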
HT1080NT lethal = kills 2HG-producing HT-1080-NT fibrosarcoma cells; HT-1080-NT fibrosarcoma viability, CellTiter-Glo ATP luminescence, 48 h; Potency, µM (titrated, usually from 46.1 µM), usual class: cytotoxic; 360,000 compounds, 1.6% hits; AID 686970;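 further: NT is the 2HG producing partner of a matched IDH1 knockdown line; nearly all actives have a fitted effect of over 55% in size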
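HT-1080-NT; 750 cells/well; 5% FBS RPMI; 48 h compound, 37 degrees C; CellTiter-Glo luminescence; curve fitting and curve-class assignment.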
Hits are given with their value; - = inactive; ? = inconclusive; . = no result shown; [ ] = remark or other dose. Compounds with a hit are over-represented: about 19% of the library has one in this group of screens. Unless noted, the call rests on the fitted dose curve; in most records, active means well fitted curve in the direction sought with a large enough effect; inconclusive means small, poorly fitted or top-dose-only effect, or another doubt; inactive means no such curve, though single readings can be large; an effect the other way counts as inactive or inconclusive.

SMILES | HT1080 IDH1KD tx | uPA generation | TDP1 cell CPT | DT40 TDP1 no CPT | IL-1B inflam inh | HT1080NT lethal
CN(C(=O)Nc1ccccc1)C1CCCc2ccccc21 (configuration not stated) | - | - | - | ? | - | -
Cc1cc(C)n2nc(SC(C)C(=O)N3CC(C)OC(C)C3)nc2n1 (configuration not stated) | - | - | ? | - | - | -
CCC(CC)C(=O)N(C)c1c(C)nc2c(OCCOc3ccc(F)cc3)cccn12 | ? | . | 21µM | 18µM | - | -
CCOC(=O)CSc1nc2ccccc2c(=O)n1CC1COc2ccccc2O1 (configuration not stated) | - | - | ? | 18µM | - | -
COc1ccc(CNc2ccnc(-c3ccccc3Cl)n2)c(OC)c1 | . | . | ? | 23.1µM | . | .
COC(=O)c1ccccc1COc1cccn2c(N(C)C(=O)CCC3CCCC3)c(C)nc12 | - | . | ? | ? | - | -
COc1ccc(CCNC(=O)C/C(C)=N/NC(=O)COc2ccc(C)cc2Br)cc1OC | - | - | - | - | - | -
Cc1ccc2c(C(=O)CCl)c(C)[nH]c2c1 | 21µM | - | 3.7µM | 2.6µM | -98 | ?
COC(=O)c1[nH]c2ccccc2c1NC(=O)CN1CCCCCC1 | - | - | ? | ? | - | -
CC(C)CN1CCN(Cc2c[nH]c3ccccc23)CC1CCO (configuration not stated) | - | - | 8.2µM | ? | - | -
Nc1nc2ccc(Cl)cc2cc1C(=O)NCc1ccc(Oc2ccccc2)cc1 | ? | . | 0.65µM | 1.3µM | - | -
CC(C)(C)n1nnnc1C(c1cccc(C#N)c1)N1CCCCCC1 (configuration not stated) | - | - | ? | 16.4µM | - | -
CCCCCCNC(=O)CC(c1ccccc1)c1cc(Br)ccc1O (configuration not stated) | ? | - | ? | 26µM | ? | ?
N#C/C(=C\c1ccc(OCCN2CCOCC2)cc1)C(=O)Nc1ccc(S(N)(=O)=O)cc1 | - | - | - | - | - | -
FC(F)(F)c1cccc(N2CCN(c3nc4ccccc4n4cnnc34)CC2)c1 | . | . | ? | 23µM | . | .
CCc1noc(C)c1C(=O)N1CCC(CCC(=O)Nc2cccc(OC)c2)CC1 | - | - | 9.2µM | 8.2µM | - | -
O=C(CCc1nnc(COc2ccccc2)o1)NC1(c2ccccc2)CC1 | - | - | - | - | - | -
O=C(NCc1ccc(Cl)cc1)c1ccc(CSCc2cccc(Cl)c2)o1 | . | . | - | ? | . | .
C(#CCN1CCCC1)CC(c1ccccc1)c1ccccc1 | ? | - | ? | 16µM | -64 | ?
COc1cc2c3nnc(-c4ccc(F)cc4)c-3cn(Cc3ccccc3)c2cc1OC | ? | - | 3.26µM | 5.17µM | -95.0 | -
CCC(=O)N1CCc2cc(Br)cc(S(=O)(=O)N3CCN(c4ccc(C)cc4)C(C)C3)c21 (configuration not stated) | . | . | - | - | . | .
COc1ccc(-n2ccnc2SCC(=O)NC2CCCC2)cc1 | - | - | - | - | - | -
COc1ccc(C(=O)NC(c2ccc(Cl)cc2)c2cc(Cl)c3cccnc3c2O)cc1 (configuration not stated) | . | . | 3.7µM | 4.1µM | . | .
Cc1ncsc1CCOC(=O)C1C2CC3CC(C2)CC1C3 (configuration not stated) | ? | - | ? | 23.1µM | - | -
CC1(c2ccc3c(c2)OCCO3)NC(=O)N(CC(=O)Nc2ccccc2)C1=O (configuration not stated) | - | - | - | - | - | -
SMILES | HT1080 IDH1KD tx | uPA generation | TDP1 cell CPT | DT40 TDP1 no CPT | IL-1B inflam inh | HT1080NT lethal
O=C1N=C(N2CCCCC2)S/C1=C\c1cn[nH]c1-c1ccccc1 | - | - | - | - | - | -
CCOC(=O)c1cc2c(=O)n3ccccc3nc2n(Cc2ccco2)c1=NC(=O)c1ccccc1OCC | - | - | ? | 18µM | - | -
CN(c1ccc(C(=O)N2CCN(Cc3ccc4c(c3)OCO4)CC2)cc1)S(C)(=O)=O | - | - | - | - | - | -
Cc1ccc([N+](=O)[O-])c(NC(=O)COC(=O)CCNS(=O)(=O)c2cccs2)c1C | - | . | - | - | - | -
Cc1cccc(C(=O)N2CCC(c3nc(-c4ccc(S(=O)(=O)N5CCOCC5)cc4)no3)CC2)c1 | - | - | 16µM | 21µM | -53 | -
C(=C\c1ccccc1)/CN1CCN(C(c2ccccc2)c2ccccc2)CC1 | - | - | ? | ? | - | -
O=S(=O)(NCC(c1cccs1)S(=O)(=O)c1ccccc1)c1ccccc1 (configuration not stated) | . | . | 1.2µM | 1.8µM | . | .
COc1cccc(-c2nnc3sc(CN4CCCCC4)cn23)c1 | . | . | 1.2µM | 1.3µM | . | .
O=S1(=O)N[C@@H](Cc2ccccc2)COc2cc(N3CCC[C@@H]3CO)ccc21 | ? | . | ? | 16µM | - | -
COc1ccc(S(=O)(=O)N2CCCCC2c2cc(C(=O)N3CCOCC3)no2)cc1 (configuration not stated) | - | . | - | - | - | ?
COc1ccc(S(=O)(=O)N2CCOC2CNC(=O)C(=O)NCCc2c[nH]c3ccccc23)cc1 (configuration not stated) | - | - | 16µM | ? | - | -
COC(=O)c1ccc(C23CC4(C2)[C@H](CN(Cc2ccc(-c5ccccc5)cc2)[C@@H]4c2ccccc2)C3c2ccc(Cl)nc2)cc1 (some centres not stated) | - | - | - | - | - | -
CCCc1nc2nc(C)c(NS(=O)(=O)c3ccc([N+](=O)[O-])cc3)c(=O)n2[nH]1 | - | - | - | - | - | -
CCC(=O)c1ccc(N2CCN(C(=O)c3ccc(Br)cc3)CC2)c(F)c1 | - | - | 21µM | 10µM | - | -
COc1ccc(NC(=O)c2cc(C3CCCCN3S(=O)(=O)c3ccc(F)cc3F)on2)c(C)c1 (configuration not stated) | - | . | ? | 15µM | - | -
COc1ccc(C(=O)Cn2c(=N)n(C)c3ccccc32)cc1 | ? | - | ? | 21µM | -56 | ?
CCc1cccc(C)c1NC(=O)CCn1c(=O)c2cccn2c2ccccc21 | . | . | ? | 23.1µM | . | .
Cc1noc(C)c1COc1cccc(C(=O)OC(C)C(=O)Nc2ccc3c(c2)OCO3)c1 (configuration not stated) | 5µM | ? | 1µM | 0.82µM | - | 10µM

Source: PubChem (National Center for Advancing Translational Sciences (NCATS))
